Not all results are given here.
aSyn UTR act – Activators via SNCA 5'UTR binding, MLPCN; alpha-synuclein 5'UTR reporter, activators screen; activity score, % (tested at 7.5 µM), hits read low; hit rate 7.1% among 300,000; AID 1814; in the data active = activity score below about -60%
Active calls of the source: *; ! = not confirmed by another sample.

SMILES	aSyn UTR act
Cc1ccc(C)c(-c2[nH]ncc2CN2CCCC(CO)(Cc3ccccc3C)C2)c1 (stereo not drawn)	33
O=C(O)/C=C\C(=O)Nc1ccccc1C#Cc1ccc(Br)cc1	-290*
O=C(Nc1ccc(NC(=O)c2ccco2)c(Cl)c1)c1ccc2c(c1)OCCO2	-76*
COC(=O)c1cccc(NC(=O)Nc2ccccc2OC)c1	-65*
[O-][n+]1c2c(nc3c1-c1ccccc1C3O)CCCC2 (stereo not drawn)	-77*
O=c1c2ccccc2ncn1-c1ccc(Cl)cc1	-103*!
NNc1nc2c(-c3ccc(Cl)cc3)nnn2c2ccccc12	-92*
COc1cc(CN2CCC(C(=O)NCCC(C)C)CC2)ccc1OCc1ccccc1	-173*
CC1CCc2nc(NC(=O)CN3CCOCC3)sc2C1 (stereo not drawn)	-92*
COc1ccc(NC2=Nc3ccccc3CC2)cc1	-137*
CCCC(=O)NC(=S)Nc1nc(-c2ccc(OC)cc2)cs1	-65*
NC(=O)c1ccccc1OCCOc1ccc(Br)cc1	-63*
COc1ccc(/C=C/C(=O)c2ccc3c(c2)OCO3)c(OC)c1	-85*
O=C(COc1ccc(Cl)cc1[N+](=O)[O-])NC1CCCCC1	-119*
CN(Cc1nc(-c2ccccc2)no1)C1CCOCC1	-98*
COc1cc2c(cc1NC(=O)C(C)OC(=O)/C=C/c1ccc(OC(F)F)cc1)oc1ccccc12 (stereo not drawn)	-150*
c1ccc(CCNc2ncnc3ccccc23)cc1	-117*
CC(=O)c1c(C)[nH]c(C(=O)CSc2nnc(C)s2)c1C	-110*
COc1cc(-c2nc(-c3ccccn3)no2)cc(OC)c1OC	-163*
O=C(O)c1ccccc1N/N=C\c1ccnc2ccccc12	76
COc1ccc(NC(=O)CCCc2ccccc2)cc1OC	-136*
Brc1ccc(-c2nnc(Cc3ccccc3)o2)cc1	-169*
Cc1cccc(N/N=C/c2ccc(C)s2)c1	-180*
CC(=O)CN1Cc2ccccc2/C1=N\C(=O)Nc1ccccc1	-73*
CN(C)S(=O)(=O)c1cccc(NC(=O)COC(=O)c2cc3ccccc3oc2=O)c1	-105*
SMILES	aSyn UTR act
CCOC(=O)C1(Cc2cccc(OC)c2)CCCN(C(=O)c2cc(C)oc2C)C1 (stereo not drawn)	-71*
O=C(Nc1ccccc1Cl)c1ccn[nH]1	-90*
O=C(N/N=C/c1ccc([N+](=O)[O-])cc1)c1[nH]ncc1Br	-68*
Cc1ccc(-c2csc(NC(=S)NC(=O)c3cc4ccccc4o3)n2)cc1	-66*
CC(=O)Nc1ccc(O)c(-c2nc3ccccc3s2)c1	-326*
COc1ccc(NC(=O)O/N=C/c2ccccc2)cc1	-140*
O=C(CNc1ccc2c(c1)OCO2)N/N=C\c1cn(Cc2ccccc2)c2ccccc12	81
COc1cc(CNc2ccc3[nH]c(=O)[nH]c3c2)ccc1OCc1ccc(C)cc1	-118*
O=[N+]([O-])c1ccc(C(O)CSC(=S)N2CCCCC2)cc1 (stereo not drawn)	-181*
O=c1cc(N2CCN(c3ccccc3Cl)CC2)[nH]c(=O)n1Cc1ccc(F)cc1	-72*
O=c1oc2ccccc2cc1-c1cn2cccnc2n1	-65*
O=C(CSc1nnc(-c2ccccc2)o1)N1CCCC1	-102*
Cc1ccccc1-c1nc(-c2ccccn2)no1	95
Cc1cc(C)cc(NC(=O)c2cc(C)n(Cc3cccs3)c2C)c1	-117*
CC(=O)c1cnc(Nc2ccc(C)cc2)s1	-122*
CC(=O)Oc1c(Cl)cc(Cl)cc1/C=C/c1ccc2ccccc2n1	-205*
CCNC(=O)O/N=C(\C)c1sc(-c2ccccc2)nc1C	-134*
Cc1[nH]c2ccccc2c1C(=O)C(=O)Nc1ccc2c(c1)OCCO2	-126*
COC1=C(Nc2ccccc2)C(=O)c2ccccc2C1=O	-73*
O=C(c1ccccc1)N1CCN2C(=O)c3ccccc3C12c1ccc(Cl)cc1 (stereo not drawn)	-72*
O=C1c2ccccc2C(=O)C1c1ccnc2ccccc12	89
CC(C)c1ccc(NC(=O)c2cccc(Br)c2)cc1	-174*
CC(=O)c1ccc(N2CCc3ccccc3C2)c([N+](=O)[O-])c1	-68*
O=C(Nc1nc2ccccc2[nH]1)c1cccc(Cl)c1	-151*
Cc1ccc2c(c1)COc1c3ccc(C(=O)N[C@@H](CO)C(C)C)cc3nn1-2	-144*
SMILES	aSyn UTR act
CCN=C1S/C(=C\c2ccc(-c3cccc(C(=O)O)c3)o2)C(=O)N1CC	-69*
COc1ccc(C(=O)NC(=S)Nc2ccccc2F)cc1	-199*
O=C(Nc1ccc2nccnc2c1)Nc1ccccc1Cl	-90*
Nc1nonc1-n1nnc(C(=O)N/N=C/c2ccc(OCc3ccccc3)cc2)c1CN1CCCCC1	-112*
Oc1c(N=NC(=S)Nc2ccccc2F)c2ccccc2n1Cc1ccc(Cl)cc1	70
CC(C)CC(=O)Nc1cc2nn(-c3ccccc3)nc2cc1Cl	-135*
Cc1snc(SCC(=O)c2ccc(F)cc2)c1C#N	-124*
CCc1ccc2nc(NC(=O)c3ccc(N4C(=O)CCC4=O)cc3)sc2c1	-73*
Clc1c(-c2ccccc2)nnn1-c1ccccc1	-65*
O=C(NC1CCCCC1)c1cc(-c2ccccc2O)on1	-145*
Cc1csc(NC(=O)c2ccc3c(c2)OCO3)n1	-81*
COc1ccc(O)c(/C=N/NC(=O)c2ccc(OCc3cccc(Br)c3)cc2)c1	82
COC(=O)N1CCc2c(sc(NC(=O)C3COc4ccccc4O3)c2C(N)=O)C1 (stereo not drawn)	-137*
COC(=O)c1ccc(COc2ccccc2/C=C(\C#N)C(=O)Nc2ccc(C)cc2)cc1	-154*
N/C(=N\OC(=O)CSc1ccccc1)c1ccc([N+](=O)[O-])cc1	-121*
N#CC1=C(N)OC2=C(CCc3ccccc32)C1c1ccccc1 (stereo not drawn)	70
C=C(C)Cn1cnc2c(oc3nc4c(cc32)CCCC4)c1=O	-85*
COc1ccccc1C(=O)Nc1ccc2c(c1)OCO2	-245*
Cc1nc(NC(=O)c2ccc3c(c2)OCO3)ccc1Br	-140*
O=C(/C=C/c1ccco1)Nc1ccc(N2CCCC2)cc1	-207*
O=[N+]([O-])c1cccc(/C([O-])=C(/C(=S)Nc2ccccc2)[n+]2ccccc2)c1	-105*
O=C(CSc1ccc(Br)cc1)N1CCOCC1	-65*
Clc1ccc(Cl)c2sc(N3CCOCC3)nc12	-66*
Cc1ccc(-c2csc(NC(=O)c3ccno3)n2)cc1	-128*
CCc1nnc(NC(=O)c2sc3nc4c(cc3c2N)CCCCCC4)s1	-75*
SMILES	aSyn UTR act
O=C(NC12CC3CC(CC(C3)C1)C2)c1ccc(-c2ccccc2Cl)o1	-220*
O=C(Nc1ccc2c(c1)OCCO2)c1cnc2n(c1=O)CCS2	-75*
CCOc1cc2c3c(c1)C(C)=CC(C)(C)N3C(=O)C2=O	-74*
CN(C(=O)c1ccc(-c2ccccc2)cc1)C1CCCCC1	-127*
CCOc1ccc(/C=C\C(C)=N\O)cc1	-150*
CC(NC(=O)Nc1ccc(Br)cc1)C(C)(C)C (stereo not drawn)	-77*
Oc1c(Br)cc(C2N=C(c3ccccc3)NO2)cc1Br (stereo not drawn)	-65*
CC(=O)c1cccc(NC(=S)NC(=O)c2ccc(Br)cc2)c1	-143*
O=C(Nc1ccc(NC(=O)C2CC2)nc1)c1ccccc1F	-95*
COc1cccc(C2=CC(c3ccc(N(C)C)cc3)n3nnnc3N2)c1 (stereo not drawn)	-76*
COc1ccc(Cn2c(C3CC3)nc3ccc(NC(=O)c4cccnc4)cc3c2=O)cc1	-176*
Cc1cc(NC(=O)c2cccnc2)ccc1Br	-147*
O=C(Nc1ccc(Cl)cc1Cl)c1ccc2c(=O)n3c(nc2c1)CCC3	-159*
COc1ccc(Br)cc1CN(C)C(C)C(=O)Nc1cc([N+](=O)[O-])ccc1OC (stereo not drawn)	51
Clc1cccc(N/N=C/c2ccc(N3CCOCC3)s2)c1	-167*

Screening data deposited in PubChem by Broad Institute.
